Assay results from the supplement of paper PMC10849652.
The full data set covers some 7,900 targets. This sample favours those with a hit. About 0.6% of all pairs of compound and target were hits.

Experiments:
Assay in all cases: log2 fold change, soluble protein after heating vs DMSO (PISA); higher = thermal stabilisation; K562 cells, 10 uM, 30 min; active = over 0.2 and 3.5 SD of the protein, either way, in both replicates (recomputed)
YWHAB = YWHAB (UniProt P31946)
Procedure, shortened: (§1)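 K562 cells at 2×10^6 cells/mL were treated for 30 min with 10 μM compound, and aliquots were heated for 3 min over 48°C-58°C before pooling. Extraction used PBS with 0.5% NP-40 at 4°C, and soluble protein was the supernatant after 21,000xg for 90 min, measured by TMTpro 16plex LC-MS/MS with channel sums equalised. Thermal stability values, relative to control samples and from duplicates, are log2 fold changes.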

YWHAQ = YWHAQ (UniProt P27348)
Procedure, shortened: as §1

YWHAZ [1] = target: YWHAZ (UniProt E7ESK7)
Procedure, shortened: as §1

YWHAZ [2] = target: YWHAZ (UniProt P63104)
Procedure, shortened: as §1

YY1 = YY1 (UniProt P25490)
Procedure, shortened: as §1

ZADH2 = ZADH2 (UniProt Q8N4Q0)
Procedure, shortened: as §1

ZBTB17 isoform 2 = ZBTB17 isoform 2 (UniProt Q13105)
Procedure, shortened: as §1

ZBTB21 = ZBTB21 (UniProt Q9ULJ3)
Procedure, shortened: as §1

ZBTB43 = ZBTB43 (UniProt O43298)
Procedure, shortened: as §1

ZC3H18 = ZC3H18 (UniProt Q86VM9)
Procedure, shortened: as §1

ZC3H8 = ZC3H8 (UniProt Q8N5P1)
Procedure, shortened: as §1

ZC3HC1 = ZC3HC1 (UniProt Q86WB0)
Procedure, shortened: as §1

ZCCHC9 = ZCCHC9 (UniProt Q8N567)
Procedure, shortened: as §1

ZDHHC17 = ZDHHC17 (UniProt Q8IUH5)
Procedure, shortened: as §1

ZDHHC20 = ZDHHC20 (UniProt Q5W0Z9)
Procedure, shortened: as §1

ZDHHC5 = ZDHHC5 (UniProt Q9C0B5)
Procedure, shortened: as §1

ZDHHC7 isoform 2 = ZDHHC7 isoform 2 (UniProt Q9NXF8)
Procedure, shortened: as §1

ZDHHC8 isoform 3 = ZDHHC8 isoform 3 (UniProt Q9ULC8)
Procedure, shortened: as §1

ZDHHC6 = ZDHHC6 (UniProt Q9H6R6)
Procedure, shortened: as §1

Measured: log2 fold change

ZDHHC6, sequence (Q9H6R6 whole entry, looked up): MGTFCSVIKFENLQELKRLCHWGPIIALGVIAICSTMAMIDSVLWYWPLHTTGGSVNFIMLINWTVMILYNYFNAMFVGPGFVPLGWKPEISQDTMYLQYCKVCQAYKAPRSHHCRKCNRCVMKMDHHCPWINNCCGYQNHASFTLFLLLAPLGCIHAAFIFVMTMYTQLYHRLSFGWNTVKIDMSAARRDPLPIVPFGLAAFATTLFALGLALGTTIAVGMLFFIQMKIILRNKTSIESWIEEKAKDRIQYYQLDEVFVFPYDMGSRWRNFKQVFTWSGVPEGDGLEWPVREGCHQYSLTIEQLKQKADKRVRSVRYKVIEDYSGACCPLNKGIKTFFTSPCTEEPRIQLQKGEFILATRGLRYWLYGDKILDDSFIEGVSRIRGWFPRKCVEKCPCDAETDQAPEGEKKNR
ZDHHC7 isoform 2, sequence (Q9NXF8 whole entry, looked up, canonical isoform): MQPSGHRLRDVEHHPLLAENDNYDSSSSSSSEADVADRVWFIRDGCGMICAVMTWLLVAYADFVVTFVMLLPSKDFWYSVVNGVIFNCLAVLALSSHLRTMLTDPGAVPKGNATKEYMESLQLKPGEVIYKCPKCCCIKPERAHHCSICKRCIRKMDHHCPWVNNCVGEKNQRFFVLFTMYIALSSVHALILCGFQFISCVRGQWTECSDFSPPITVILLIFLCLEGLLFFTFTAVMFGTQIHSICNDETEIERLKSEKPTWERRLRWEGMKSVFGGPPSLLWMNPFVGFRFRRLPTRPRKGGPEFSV
ZDHHC5, sequence (Q9C0B5 whole entry, looked up): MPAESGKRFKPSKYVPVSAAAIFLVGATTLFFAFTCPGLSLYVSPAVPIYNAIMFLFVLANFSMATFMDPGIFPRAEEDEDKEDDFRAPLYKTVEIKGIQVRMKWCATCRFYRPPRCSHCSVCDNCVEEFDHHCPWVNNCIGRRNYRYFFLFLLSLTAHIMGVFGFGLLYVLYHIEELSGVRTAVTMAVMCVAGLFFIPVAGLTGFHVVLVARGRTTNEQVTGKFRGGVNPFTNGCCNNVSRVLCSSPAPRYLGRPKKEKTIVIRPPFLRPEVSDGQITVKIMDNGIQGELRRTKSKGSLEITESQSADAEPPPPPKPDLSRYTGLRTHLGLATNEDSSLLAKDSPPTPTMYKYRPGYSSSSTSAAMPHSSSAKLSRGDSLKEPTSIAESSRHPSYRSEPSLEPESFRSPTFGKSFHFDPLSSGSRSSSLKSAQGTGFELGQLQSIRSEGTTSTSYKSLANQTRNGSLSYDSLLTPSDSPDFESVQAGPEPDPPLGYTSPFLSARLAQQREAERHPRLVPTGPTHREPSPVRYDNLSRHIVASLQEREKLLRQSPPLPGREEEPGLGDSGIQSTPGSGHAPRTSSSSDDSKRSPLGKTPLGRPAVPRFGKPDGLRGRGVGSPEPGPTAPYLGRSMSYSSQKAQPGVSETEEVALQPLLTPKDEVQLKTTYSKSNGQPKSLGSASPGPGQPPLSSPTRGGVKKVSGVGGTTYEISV
ZC3HC1, sequence (Q86WB0 whole entry, looked up): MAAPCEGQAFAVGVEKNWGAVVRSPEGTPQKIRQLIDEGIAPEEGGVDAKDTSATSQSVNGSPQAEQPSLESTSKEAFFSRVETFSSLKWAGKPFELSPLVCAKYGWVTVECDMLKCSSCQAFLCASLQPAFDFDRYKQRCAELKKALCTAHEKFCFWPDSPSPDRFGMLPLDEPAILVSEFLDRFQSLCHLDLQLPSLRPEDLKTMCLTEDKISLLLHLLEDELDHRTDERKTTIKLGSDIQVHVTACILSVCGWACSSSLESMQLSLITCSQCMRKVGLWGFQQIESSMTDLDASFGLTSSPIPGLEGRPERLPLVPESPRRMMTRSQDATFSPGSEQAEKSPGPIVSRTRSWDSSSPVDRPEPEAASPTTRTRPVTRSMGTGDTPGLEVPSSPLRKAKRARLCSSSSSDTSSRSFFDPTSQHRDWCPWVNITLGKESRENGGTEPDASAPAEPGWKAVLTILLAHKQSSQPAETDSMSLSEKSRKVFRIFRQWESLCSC
ZDHHC17, sequence (Q8IUH5 whole entry, looked up): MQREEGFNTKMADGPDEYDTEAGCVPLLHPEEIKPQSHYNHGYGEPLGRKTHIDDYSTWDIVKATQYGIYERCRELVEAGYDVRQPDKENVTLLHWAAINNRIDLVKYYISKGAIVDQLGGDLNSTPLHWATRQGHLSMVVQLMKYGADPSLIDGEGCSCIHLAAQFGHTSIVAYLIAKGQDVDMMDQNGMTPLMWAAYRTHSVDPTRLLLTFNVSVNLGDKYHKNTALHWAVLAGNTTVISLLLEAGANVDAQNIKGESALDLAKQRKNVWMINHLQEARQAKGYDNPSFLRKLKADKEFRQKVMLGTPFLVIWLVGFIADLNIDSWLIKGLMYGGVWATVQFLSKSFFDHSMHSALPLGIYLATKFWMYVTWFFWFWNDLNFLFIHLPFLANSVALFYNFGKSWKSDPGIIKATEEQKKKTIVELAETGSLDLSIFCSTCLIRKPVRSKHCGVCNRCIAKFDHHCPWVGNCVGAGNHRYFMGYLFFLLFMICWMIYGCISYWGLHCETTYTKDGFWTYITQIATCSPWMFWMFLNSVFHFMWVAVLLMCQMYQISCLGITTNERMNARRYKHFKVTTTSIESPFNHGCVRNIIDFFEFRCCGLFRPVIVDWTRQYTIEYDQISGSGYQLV
YWHAB, sequence (P31946 whole entry, looked up): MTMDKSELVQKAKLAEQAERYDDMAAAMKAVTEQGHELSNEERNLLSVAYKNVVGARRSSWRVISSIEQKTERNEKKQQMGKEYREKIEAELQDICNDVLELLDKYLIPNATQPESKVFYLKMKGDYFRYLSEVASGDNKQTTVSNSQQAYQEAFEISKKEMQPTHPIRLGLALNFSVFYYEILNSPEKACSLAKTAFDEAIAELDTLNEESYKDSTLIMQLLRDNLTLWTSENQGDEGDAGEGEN
ZC3H18, sequence (Q86VM9 whole entry, looked up): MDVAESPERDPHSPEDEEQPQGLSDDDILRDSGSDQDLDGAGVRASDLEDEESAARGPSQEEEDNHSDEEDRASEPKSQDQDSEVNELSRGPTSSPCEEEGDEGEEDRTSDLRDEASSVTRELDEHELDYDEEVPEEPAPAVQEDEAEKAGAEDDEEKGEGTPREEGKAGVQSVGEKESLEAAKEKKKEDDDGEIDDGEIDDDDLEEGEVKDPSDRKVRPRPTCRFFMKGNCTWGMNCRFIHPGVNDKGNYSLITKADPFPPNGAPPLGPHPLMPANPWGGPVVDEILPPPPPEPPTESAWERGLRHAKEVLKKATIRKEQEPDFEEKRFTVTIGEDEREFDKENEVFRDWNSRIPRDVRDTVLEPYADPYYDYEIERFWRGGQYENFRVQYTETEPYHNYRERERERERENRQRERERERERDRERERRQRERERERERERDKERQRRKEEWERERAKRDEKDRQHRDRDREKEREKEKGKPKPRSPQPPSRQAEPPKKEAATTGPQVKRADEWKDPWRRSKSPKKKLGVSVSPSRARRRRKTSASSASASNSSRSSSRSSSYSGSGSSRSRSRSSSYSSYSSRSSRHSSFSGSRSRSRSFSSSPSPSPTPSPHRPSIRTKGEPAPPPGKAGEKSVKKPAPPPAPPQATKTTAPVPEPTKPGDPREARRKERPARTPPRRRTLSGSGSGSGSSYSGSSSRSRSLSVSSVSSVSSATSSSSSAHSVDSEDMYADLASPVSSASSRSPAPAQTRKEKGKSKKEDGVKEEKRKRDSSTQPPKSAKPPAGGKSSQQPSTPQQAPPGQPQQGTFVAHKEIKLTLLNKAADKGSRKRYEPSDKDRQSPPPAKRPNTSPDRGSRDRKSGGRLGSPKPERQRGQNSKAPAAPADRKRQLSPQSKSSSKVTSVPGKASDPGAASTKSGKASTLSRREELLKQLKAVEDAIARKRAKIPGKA
YWHAQ, sequence (P27348 whole entry, looked up): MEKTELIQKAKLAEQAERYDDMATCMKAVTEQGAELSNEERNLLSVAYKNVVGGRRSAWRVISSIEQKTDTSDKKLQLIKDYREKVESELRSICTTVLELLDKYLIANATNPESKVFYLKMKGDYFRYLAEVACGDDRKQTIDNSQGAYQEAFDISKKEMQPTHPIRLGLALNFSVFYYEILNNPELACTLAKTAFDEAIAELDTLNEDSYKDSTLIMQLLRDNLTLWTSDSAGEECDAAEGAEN
ZCCHC9, sequence (Q8N567 whole entry, looked up): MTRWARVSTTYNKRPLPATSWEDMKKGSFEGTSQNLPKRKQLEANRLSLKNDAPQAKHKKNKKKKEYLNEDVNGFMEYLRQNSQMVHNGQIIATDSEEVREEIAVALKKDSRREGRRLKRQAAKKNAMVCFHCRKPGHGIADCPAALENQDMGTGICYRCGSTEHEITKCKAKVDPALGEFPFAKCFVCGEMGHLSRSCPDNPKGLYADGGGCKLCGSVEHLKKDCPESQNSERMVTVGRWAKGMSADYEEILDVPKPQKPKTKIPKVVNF
ZADH2, sequence (Q8N4Q0 whole entry, looked up): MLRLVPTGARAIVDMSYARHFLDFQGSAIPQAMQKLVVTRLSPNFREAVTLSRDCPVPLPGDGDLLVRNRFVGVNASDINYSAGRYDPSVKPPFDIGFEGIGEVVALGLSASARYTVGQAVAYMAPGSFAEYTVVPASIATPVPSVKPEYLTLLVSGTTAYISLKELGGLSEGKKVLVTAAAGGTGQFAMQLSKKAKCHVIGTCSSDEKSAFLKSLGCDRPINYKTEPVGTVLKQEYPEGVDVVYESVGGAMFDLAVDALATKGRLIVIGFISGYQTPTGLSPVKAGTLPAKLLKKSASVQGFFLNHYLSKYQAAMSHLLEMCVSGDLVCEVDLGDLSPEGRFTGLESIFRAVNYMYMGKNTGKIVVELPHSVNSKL
YWHAZ (UniProt P63104), sequence (P63104 whole entry, looked up): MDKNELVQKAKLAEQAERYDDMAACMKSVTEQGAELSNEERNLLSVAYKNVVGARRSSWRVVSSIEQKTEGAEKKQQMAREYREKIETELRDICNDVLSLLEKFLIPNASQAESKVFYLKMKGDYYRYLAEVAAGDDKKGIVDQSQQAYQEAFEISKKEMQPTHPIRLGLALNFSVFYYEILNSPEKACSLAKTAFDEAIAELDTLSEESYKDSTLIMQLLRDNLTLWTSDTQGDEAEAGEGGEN

Cc1cc(Nc2cc(N3CCN(C)CC3)nc(Sc3ccc(NC(=O)C4CC4)cc3)n2)n[nH]1 [tozasertib]
inactive: YWHAB 0.019 | YWHAQ 0.046 | YWHAZ [1] 0.176 | YWHAZ [2] 0.045 | YY1 0.099 | ZADH2 0.014 | ZBTB17 isoform 2 0.299 | ZBTB21 -0.219 | ZBTB43 0.063 | ZC3H18 0.061 | ZC3H8 0.058 | ZC3HC1 0.047 | ZCCHC9 0.04 | ZDHHC17 -0.02 | ZDHHC20 0.006 | ZDHHC5 -0.057 | ZDHHC7 isoform 2 -0.04 | ZDHHC8 isoform 3 -0.041

CCCCN(Cc1ccc(C(=O)NO)cc1)C(=O)Nc1ccccc1 [Nexturastat A]
inactive: YWHAB -0.048 | YWHAQ -0.063 | YWHAZ [1] 0.34 | YWHAZ [2] -0.051 | YY1 0.069 | ZADH2 0.005 | ZBTB21 0.106 | ZBTB43 -0.203 | ZC3H18 0.11 | ZC3H8 0.106 | ZC3HC1 -0.106 | ZCCHC9 0.311 | ZDHHC17 -0.086 | ZDHHC20 -0.149 | ZDHHC5 -0.001 | ZDHHC6 -0.06 | ZDHHC7 isoform 2 0.052 | ZDHHC8 isoform 3 -0.151

CO[C@H]1C[C@@H]2CC[C@@H](C)[C@@](O)(O2)C(=O)C(=O)N2CCCC[C@H]2C(=O)O[C@H]([C@H](C)C[C@@H]2CC[C@H](n3cnnn3)[C@H](OC)C2)CC(=O)[C@H](C)/C=C(\C)[C@@H](O)[C@@H](OC)C(=O)[C@H](C)C[C@H](C)/C=C/C=C/C=C/1C [zotarolimus]
inactive: YWHAB 0.015 | YWHAQ 0.196 | YWHAZ [1] -0.072 | YWHAZ [2] 0.107 | YY1 -0.01 | ZADH2 0.07 | ZBTB21 0.004 | ZBTB43 -0.036 | ZC3H18 0.041 | ZC3H8 0.029 | ZC3HC1 0.052 | ZCCHC9 -0.044 | ZDHHC17 0.039 | ZDHHC20 -0.15 | ZDHHC5 -0.085 | ZDHHC7 isoform 2 -0.245

COc1cccc2cc(-c3nc([C@H]4CC[C@H](C(=O)O)CC4)n4ncnc(N)c34)[nH]c12
inactive: YWHAB 0.014 | YWHAQ -0.098 | YWHAZ [1] 0.187 | YWHAZ [2] -0.052 | YY1 0.009 | ZADH2 -0.059 | ZBTB17 isoform 2 -0.006 | ZBTB21 0.129 | ZC3H18 0.014 | ZC3H8 -0.02 | ZC3HC1 0.032 | ZCCHC9 -0.121 | ZDHHC17 0.003 | ZDHHC20 0.11 | ZDHHC5 -0.007

NC1(c2ccc(-c3nc4ccn5c(=O)[nH]nc5c4cc3-c3ccccc3)cc2)CCC1
inactive: YWHAB -0.056 | YWHAQ 0.007 | YWHAZ [1] -0.206 | YWHAZ [2] 0.066 | YY1 0.011 | ZADH2 0.106 | ZBTB17 isoform 2 -0.143 | ZBTB21 0.047 | ZC3H18 0.032 | ZC3H8 0.181 | ZC3HC1 -0.091 | ZCCHC9 0.218 | ZDHHC17 -0.06 | ZDHHC20 -0.027 | ZDHHC5 -0.027

C[C@@H](N)c1ccc(C(=O)Nc2ccnc3[nH]ccc23)cc1
inactive: YWHAB -0.065 | YWHAQ -0.302 | YWHAZ [1] 0.179 | YWHAZ [2] -0.178 | YY1 -0.071 | ZADH2 -0.071 | ZBTB21 0.125 | ZBTB43 -0.013 | ZC3H18 -0.103 | ZC3H8 0.218 | ZC3HC1 -0.213 | ZCCHC9 0.359 | ZDHHC17 -0.03 | ZDHHC20 0.051 | ZDHHC5 0.006 | ZDHHC7 isoform 2 -0.065

NC1(Cc2ccc(Cl)cc2)CCN(c2ncnc3[nH]ccc23)CC1
inactive: YWHAB 0.028 | YWHAQ 0.029 | YWHAZ [1] 0.07 | YWHAZ [2] 0.059 | YY1 0.066 | ZADH2 0.008 | ZBTB17 isoform 2 -0.199 | ZBTB21 0.024 | ZBTB43 -0.053 | ZC3H18 -0.124 | ZC3H8 -0.01 | ZC3HC1 0.019 | ZCCHC9 -0.1 | ZDHHC17 0.022 | ZDHHC20 0.059 | ZDHHC5 0.071 | ZDHHC7 isoform 2 0 | ZDHHC8 isoform 3 0.063

O=C1NC(=O)C(c2cnc3ccccn23)=C1c1cn2c3c(cc(F)cc13)CN(C(=O)N1CCCCC1)CC2
inactive: YWHAB -0.04 | YWHAQ -0.095 | YWHAZ [1] -0.239 | YWHAZ [2] -0.025 | YY1 -0.013 | ZADH2 -0.043 | ZBTB21 -0.226 | ZBTB43 0.196 | ZC3H18 0.03 | ZC3H8 0 | ZC3HC1 -0.132 | ZCCHC9 0.229 | ZDHHC17 0.043 | ZDHHC20 0.079 | ZDHHC5 -0.014 | ZDHHC6 0.089 | ZDHHC7 isoform 2 -0.021 | ZDHHC8 isoform 3 0.029

C=CC(=O)N1CCC[C@@H](n2nc(-c3ccc(Oc4ccccc4)cc3)c3c(N)ncnc32)C1 [ibrutinib]
inactive: YWHAB -0.013 | YWHAQ 0.002 | YWHAZ [1] -0.167 | YWHAZ [2] 0.019 | YY1 -0.032 | ZADH2 0.125 | ZBTB17 isoform 2 -0.05 | ZBTB21 -0.174 | ZBTB43 0.064 | ZC3H18 0.002 | ZC3H8 0.03 | ZC3HC1 -0.041 | ZCCHC9 0.06 | ZDHHC17 -0.029 | ZDHHC20 -0.004 | ZDHHC5 0.02 | ZDHHC8 isoform 3 0.043

CN1CCc2c(c3ccccc3n2Cc2ccc(C(=O)NO)cc2)C1 [Tubastatin A]
inactive: YWHAB -0.014 | YWHAQ -0.026 | YWHAZ [1] 0.102 | YWHAZ [2] -0.004 | YY1 -0.011 | ZADH2 -0.007 | ZBTB17 isoform 2 0.049 | ZBTB21 -0.132 | ZBTB43 -0.018 | ZC3H18 0.129 | ZC3H8 -0.034 | ZC3HC1 0.07 | ZCCHC9 0.103 | ZDHHC17 -0.012 | ZDHHC20 0.02 | ZDHHC5 0.051 | ZDHHC7 isoform 2 -0.003 | ZDHHC8 isoform 3 0.058

O=C(O)c1ccc2c(c1)nc(Nc1cccc(Cl)c1)c1ccncc12 [silmitasertib]
inactive: YWHAB -0.014 | YWHAQ 0 | YWHAZ [1] -0.065 | YWHAZ [2] -0.078 | YY1 0.057 | ZADH2 0.053 | ZBTB17 isoform 2 0.023 | ZBTB21 0.104 | ZC3H18 0.135 | ZC3H8 0.035 | ZC3HC1 0.06 | ZCCHC9 0.095 | ZDHHC17 0.025 | ZDHHC20 0.08 | ZDHHC5 0.101

C[C@@H]1COCCN1c1cc(C2(S(C)(=O)=O)CC2)nc(-c2cccc3[nH]ccc23)n1
inactive: YWHAB 0.025 | YWHAQ 0.074 | YWHAZ [1] 0.165 | YWHAZ [2] 0.011 | YY1 0.02 | ZADH2 0.22 | ZBTB21 -0.101 | ZBTB43 -0.088 | ZC3H18 -0.008 | ZC3H8 -0.151 | ZC3HC1 0.119 | ZCCHC9 -0.381 | ZDHHC17 0.005 | ZDHHC20 0.131 | ZDHHC5 -0.011 | ZDHHC6 0.067 | ZDHHC7 isoform 2 -0.037 | ZDHHC8 isoform 3 0.284

O=C1NC(=O)/C(=C\c2ccc3nccnc3c2)S1
inactive: YWHAB 0.023 | YWHAQ 0.003 | YWHAZ [1] -0.01 | YWHAZ [2] -0.012 | YY1 0.004 | ZADH2 -0.05 | ZBTB17 isoform 2 0.171 | ZBTB21 0.156 | ZBTB43 -0.054 | ZC3H18 0.035 | ZC3H8 0.044 | ZC3HC1 0.021 | ZCCHC9 -0.015 | ZDHHC17 0.11 | ZDHHC20 0.095 | ZDHHC5 0.007 | ZDHHC8 isoform 3 -0.002

Cc1ccc(-n2nc(C(C)(C)C)cc2NC(=O)Nc2ccc(OCCN3CCOCC3)c3ccccc23)cc1 [doramapimod]
inactive: YWHAB 0.022 | YWHAQ -0.12 | YWHAZ [1] 0 | YWHAZ [2] 0.013 | YY1 -0.037 | ZADH2 -0.013 | ZBTB21 0.069 | ZBTB43 -0.029 | ZC3H18 0.052 | ZC3H8 0.038 | ZC3HC1 -0.056 | ZCCHC9 0.169 | ZDHHC20 -0.025 | ZDHHC5 0.027 | ZDHHC7 isoform 2 0.113 | ZDHHC8 isoform 3 0.359
active: ZDHHC17 0.264

Cn1c2cc(S(C)=O)sc2c2cnn(Cc3cccc(N)c3)c(=O)c21 (stereo not drawn)
inactive: YWHAB -0.068 | YWHAQ -0.167 | YWHAZ [1] 0.101 | YWHAZ [2] -0.115 | YY1 0.045 | ZADH2 -0.013 | ZBTB21 0.049 | ZBTB43 0.017 | ZC3H18 0.135 | ZC3H8 0.127 | ZC3HC1 -0.135 | ZDHHC17 -0.027 | ZDHHC20 0.084 | ZDHHC5 -0.049 | ZDHHC7 isoform 2 0.02 | ZDHHC8 isoform 3 0.121

CC(C)C[C@@H](C=O)NC(=O)[C@H](CC(C)C)NC(=O)[C@H](CC(C)C)NC(=O)OCc1ccccc1
inactive: YWHAB -0.003 | YWHAQ -0.184 | YWHAZ [1] 0.019 | YWHAZ [2] -0.098 | YY1 0.091 | ZADH2 -0.045 | ZBTB21 -0.013 | ZBTB43 0.05 | ZC3H18 -0.042 | ZC3H8 0.045 | ZC3HC1 -0.101 | ZCCHC9 0.305 | ZDHHC17 -0.057 | ZDHHC20 -0.153 | ZDHHC5 -0.029 | ZDHHC7 isoform 2 -0.069
